Here are results for twelve sequences from the supplement of paper PMC6555819.

What all share (test): PBM binding z-score (relative to random genomic background probes); higher = stronger binding; sequences stand for … in GC…GCGATTGACAGCGTAGAATGAAGG
In assay [1] the test system is FXR:RXRa (NR concentration 270 nM, RXRa partner concentration 90 nM). The procedure, abridged: (§1)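 For binding z-scores, the reference was random background probes on custom Agilent 4×180K protein-binding microarrays. These arrays were incubated 1 h with ligand-free nuclear receptor dimers in PBS pH 7.4, 2% milk, 0.02% Triton X-100, 1 mM DTT, 0.2 mg/mL BSA and 0.4 mg/ml salmon testes DNA. Fluorescence was scanned after antibody detection of each partner (one per run) and regression-normalized.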

Assay [2] relates to LXRa:RXRa (NR concentration 270 nM, RXRa partner concentration 90 nM). The method in brief: as §1
In assay [3] the test system is LXRa homodimer (NR concentration 270 nM). The procedure, abridged: as §1
Assay [4] relates to LXRb:RXRa (NR concentration 270 nM, RXRa partner concentration 90 nM). The procedure, abridged: as §1
Assay [5] has as its system LXRb homodimer (NR concentration 270 nM). The method in brief:
as §1

Assay [6] has as its system PPARa:RXRa (NR concentration 270 nM, RXRa partner concentration 90 nM). The method in brief: as §1
Assay [7] deals with PPARg:RXRa (NR concentration 180 nM, RXRa partner concentration 90 nM). The method in brief:
as §1

Assay [8] has as its system PPARg:RXRa 270nM:90nM, anti-RXR (NR concentration 270 nM, RXRa partner concentration 90 nM). The procedure, abridged:
as §1

For assay [9], the system named is PPARg:RXRa 30nM:10nM, anti-RXR (NR concentration 30 nM, RXRa partner concentration 10 nM). The method in brief:
as §1

Assay [10] deals with PPARg:RXRa 90nM:30nM, anti-RXR (NR concentration 90 nM, RXRa partner concentration 30 nM). The method in brief: as §1

In the case of CGTCCAAGGTCAATGCTAGGTGAGTGAAAGCATT, the PBM binding z-score in assay [1] is 5.97; in assay [2], 4.36; in [3], 0.361; in [4] it was 3.28; in [5] it was 0.445; in assay [6], 4.69. Further, the PBM binding z-score in assay [7] came to 3.49; in assay [8] it was 4; in assay [9], 0.812; in assay [10], 2.99.
As to AGTCAAAGTTCACTAGGTAACGTAAGATTCAGCT, the PBM binding z-score in assay [1] came out at 5.37; in [2], 5.1; in assay [3], 3.04; in assay [4] it was 3.17; in assay [5], 1.11; in [6], 5.11. In addition, the PBM binding z-score in [7] is 7.61; in assay [8], 6.5; in assay [9], 3.74; in [10], 6.12.
In the case of GCTGCGAGGTCAGGTTGGTCAGCTAACGGGTACG, the PBM binding z-score was found to be 5.45 in [1]; 3.46 in assay [2]; 0.305 in assay [3]; 2.93 in assay [4]; 0.482 in [5]; 4.38 in [6]. In addition, the PBM binding z-score stood at 2.49 in assay [7], 2.99 in assay [8], 0.517 in assay [9] and 1.75 in assay [10].
Consider ACATGTAGGTTATCGGGTCATTCAGTTTGCGCAT, for which the PBM binding z-score in assay [1] was 3.45; in assay [2], 3.33; in assay [3] it was 1.98; in [4], 3.33; in assay [5], 1.7; in assay [6] it was 4.49. Further, the PBM binding z-score in [7] turned out to be 6.1; in assay [8], 5.23; in assay [9], 2.59; in assay [10] it was 4.9.
For CCTACTGAGCCAAGGTCATTGATCAGTCAAAGCA, the PBM binding z-score in assay [1] is 3.46; in assay [2] it was 3.43; in [3], 1.43; in assay [4], 3.3; in [5], 0.637; in assay [6], 3.61. The PBM binding z-score in assay [7] is 0.656; in [8], 1.62; in assay [9], 0.331; in assay [10], 0.858.
Regarding TCATATAGGTAAATGCTAGGTGGAAGTCCGATCT, the PBM binding z-score in assay [1] was 0.532; in assay [2], 0.496; in [3] it was 0.0241; in assay [4], 0.66; in assay [5], -0.216; in [6] it was 0.983. Further, the PBM binding z-score in [7] amounted to 0.493; in [8], 2.41; in assay [9], 3.84; in assay [10], 2.88.
With ACTATTAGATGACTTAGGGCAACCGATACGACGC, the PBM binding z-score came out at 0.344 in assay [1]; 0.353 in assay [2]; 0.702 in [3]; 0.165 in [4]; 1.14 in [5]; 0.0577 in [6]. The PBM binding z-score in assay [7] was 1.25; in assay [8], 0.22; in assay [9], 0.441; in assay [10], 0.295.
In the case of CGAACTAGGTCATTGACAGGACAGTGAGTAGTAA, the PBM binding z-score is 4.28 in [1]; 3.06 in assay [2]; 0.194 in assay [3]; 1.92 in assay [4]; -0.291 in [5]; 4.8 in [6]. The PBM binding z-score came out at 7.21 in assay [7], 6.03 in assay [8], 3.7 in assay [9] and 5.57 in assay [10].
For GATACAGGGCCAAGGCCAGAGTACGCGTATTGAT, the PBM binding z-score is -0.68 in assay [1]; -0.832 in assay [2]; -0.782 in [3]; -1 in assay [4]; -1.09 in [5]; -0.662 in [6]. For the same sequence, the PBM binding z-score was 0.814 in assay [7], 0.25 in assay [8], -0.269 in assay [9] and -0.247 in assay [10].
In the case of ATCTCTAGATAAGACTCAGTTCAGTGAAGAACGC, the PBM binding z-score in [1] is -0.0405; in assay [2], -0.109; in assay [3], 0.034; in assay [4], -0.147; in [5], 0.392; in assay [6] it was -0.438. The PBM binding z-score in assay [7] was 0.0934; in assay [8] it was -0.337; in [9] it was 0.0965; in [10], 0.00622.
As to CCTACTGGGCCACGAAATGTCATTGATTCAGTGA, the PBM binding z-score is -0.161 in assay [1]; -0.0585 in [2]; -0.34 in assay [3]; -0.341 in assay [4]; -0.393 in assay [5]; 0.653 in assay [6]. The PBM binding z-score is 1.58 in assay [7], 1.24 in assay [8], -0.144 in assay [9] and 0.475 in assay [10].
For ATACCAAGGTGATCGTGAGGTCGTCGATACTAAC, the PBM binding z-score was 1.46 in [1]; 1.08 in assay [2]; 0.311 in [3]; 0.992 in assay [4]; -0.191 in [5]; 1.75 in assay [6]. In addition, the PBM binding z-score in assay [7] worked out at 0.672; in assay [8], 0.691; in assay [9], 0.0309; in assay [10], 0.54.
